A short description of test [1]: qHTS assay to identify small molecule antagonists of the retinoid-related orphan receptor gamma (ROR-gamma) signaling pathway - cell viability counter screen (AID 1159520). Note: nearly all actives have a fitted effect of over 50% in size. Note: potency is the fitted concentration of half-maximal effect. The method in brief: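 Tet-on ROR gamma CHO cells (1,000/well) were plated 4 hr, given compounds in DMSO for 2 hr at 37 C, then induced with 1 uM final doxycycline for 16 hr. Viability was read as ATP by CellTiter-Glo luminescence after 30 min.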

The target in test [2] is Nuclear receptor ROR-gamma (Homo sapiens) (UniProt P51449). Description: qHTS assay to identify small molecule antagonists of the retinoid-related orphan receptor gamma (ROR-gamma) signaling pathway (AID 1159521; note: nearly all actives have a fitted effect of over 50% in size; note: potency is the fitted concentration of half-maximal effect). The method in brief: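 Cells were plated, rested 4 h at 37 C, exposed to compounds for 2 h, then given 1 uM final doxycycline hyclate to induce RORγ expression. After 16 h, ONE-Glo luminescence from the ROR response element reporter was measured.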
A general note: Quantitative high-throughput screening tests each substance at several concentrations.

Test [3] can be described thus: qHTS assay to identify small molecule agonists of the AP-1 signaling pathway - cell viability counter screen (AID 1159525; calls by dose curve; note: nearly all actives have a fitted effect of over 55% in size; note: potency is the fitted concentration of half-maximal effect). The method in brief: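 ME-180 AP-1-bla, 2500 cells/well, Opti-MEM + 0.5% dialyzed FBS; overnight 37 °C; cpd 15-pt titration, 5 h 37 °C; CellTiter-Glo 30 min RT; luminescence read; normalised to TOAB and DMSO controls.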
For test [4], the target named is Retinoic acid receptor RXR-alpha (Homo sapiens) (UniProt P19793). Description: qHTS assay to identify small molecule agonists of the RXR signaling pathway (AID 1159527; calls by dose curve; note: % is set by controls: 0 for no effect and ±100 for the full control effect; nearly all actives have a fitted effect of over 35% in size). The gist of the method: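 Cells plated at 2,000/well, rested 5 hr at 37 C, pin-dosed with DMSO compound solutions, incubated 16 hr, then loaded with B/G FRET substrate for 2 hr at RT before dual-emission fluorescence reading.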

The nature of test [5]: qHTS assay to identify small molecule antagonists of the retinoid acid receptor (RAR) signaling pathway - cell viability counter screen (AID 1159551). Note: nearly all actives have a fitted effect of over 35% in size. Note: potency is the fitted concentration of half-maximal effect. The gist of the method: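 Following overnight attachment, C3RL4 reporter cells received DMSO-dissolved compounds and then retinol (1 uM final). Six hours later at 37 C, ATP content was measured by CellTiter-Glo luminescence.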

The nature of test [6]: qHTS assay to identify small molecule agonists of the peroxisome proliferator-activated receptor delta (PPARd) signaling pathway - cell viability counter screen (AID 743211). Note: nearly all actives have a fitted effect of over 55% in size. Note: potency is the fitted concentration of half-maximal effect. The method in brief: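 Counter screen for cytotoxicity run in parallel with the PPARd reporter screen. Beta-lactamase reporter HEK293H cells exposed to compounds 17 h; ATP-based CellTiter-Glo luminescence quantified viability.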

Test [7] is described as follows: qHTS assay to identify small molecule antagonists of the peroxisome proliferator-activated receptor delta (PPARd) signaling pathway - cell viability counter screen (AID 743213). Note: potency is the fitted concentration of half-maximal effect; nearly all actives have a fitted effect of over 50% in size. The gist of the method:
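CellTiter-Glo was added to PPARd-bla HEK293H wells following 17 h compound treatment in the presence of 300 nM L165041. Luminescence was recorded after 30 min at room temperature.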

Test [8] can be described thus: qHTS assay to identify small molecule agonists of the farnesoid-X-receptor (FXR) signaling pathway - cell viability counter screen (AID 743218). Note: nearly all actives have a fitted effect of over 45% in size. Note: potency is the fitted concentration of half-maximal effect. The gist of the method:
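In GeneBLAzer FXR-UAS-bla HEK 293T cells, compounds act for 16 h at 37 C. Cell viability is then scored in the reporter wells by CellTiter-Glo, 30 min at RT, luminescence.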

Test [9] in a line: qHTS assay to identify small molecule antagonists of the farnesoid-X-receptor (FXR) signaling pathway - cell viability counter screen (AID 743221; active = well fitted cell-killing curve with a large enough effect in the repeat runs, not every such curve was filed as active; note: nearly all actives have a fitted effect of over 50% in size; note: potency is the fitted concentration of half-maximal effect). The gist of the method: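 Multiplexed counter screen: viability of FXR-bla HEK 293T cells under agonist stimulation by chenodeoxycholic acid (50 uM, final) and test compound for 16 h at 37 C, measured by CellTiter-Glo luminescence in the reporter wells.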

The target of test [10] is Vitamin D3 receptor (Homo sapiens) (UniProt P11473). Put plainly: qHTS assay to identify small molecule antagonists of the vitamin D receptor (VDR) signaling pathway (AID 743223; active = well fitted inhibition curve with a large enough effect in the signal ratio in the repeat runs, not every such curve was filed as active; the % refers to the signal ratio; note: potency is the fitted concentration of half-maximal effect). The gist of the method:
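Cells carrying a VDR-driven beta-lactamase reporter (VDR-bla) were co-treated with compound and 3 nM final 1alpha,25-dihydroxyvitamin D3 for 16 h at 37C; reporter activity was measured as FRET substrate fluorescence after 2 h at room temperature.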

Test [11] in a line: qHTS assay to identify small molecule agonists of the vitamin D receptor (VDR) signaling pathway - cell viability counter screen (AID 743224). The method in brief:
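VDR-bla cell line, quantitative HTS format; 16 h compound incubation (37C, 5% CO2); ATP-based CellTiter-Glo luminescence measured in the reporter assay wells.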

The nature of test [12]: qHTS assay to identify small molecule antagonists of the vitamin D receptor (VDR) signaling pathway - cell viability counter screen (AID 743225). Note: nearly all actives have a fitted effect of over 50% in size. Note: potency is the fitted concentration of half-maximal effect. The gist of the method:
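HEK293T VDR-bla; cpd + 1a,25-(OH)2D3 3 nM final, 16 h 37C/5% CO2; B/G FRET substrate 2 h RT; then CellTiter-Glo 30 min RT, luminescence.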

The nature of test [13]: qHTS assay to identify small molecule agonists of the RXR signaling pathway - cell viability counter screen (AID 1159529). Note: nearly all actives have a fitted effect of over 50% in size. Note: potency is the fitted concentration of half-maximal effect. The gist of the method: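 Steps: seed RXR-alpha-UAS-bla HEK 293T cells in assay medium containing 2% charcoal-stripped FBS; incubate 5 hr; add compounds in DMSO; incubate 16 hr at 37 C; after the bla read, add CellTiter-Glo and read luminescence at 30 min.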

A short description of test [14]: qHTS assay to identify small molecule antagonists of the retinoic acid receptor (RAR) signaling pathway (AID 1159552; note: nearly all actives have a fitted effect of over 50% in size; note: potency is the fitted concentration of half-maximal effect). The gist of the method: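 Retinol at 1 uM final stimulated RARE-luciferase expression in C3RL4 cells exposed to test compounds for 6 hr at 37 C. Reduced luminescence, read 30 min after detection reagent, indicated pathway antagonism.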
Test [15] deals with Peroxisome proliferator-activated receptor delta (Homo sapiens) (UniProt Q03181). Put plainly: qHTS assay to identify small molecule agonists of the peroxisome proliferator-activated receptor delta (PPARd) signaling pathway (AID 743212; calls by dose curve; note: % is set by controls: 0 for no effect and ±100 for the full control effect). The method in brief:
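GeneBLAzer PPARd UAS-bla HEK293H cells (beta-lactamase reporter under UAS control), plated and rested 5 h at 37 C, then exposed to compounds in DMSO at 37 C; LiveBLAzer B/G FRET substrate added, 2 h room temperature, fluorescence read.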

Test [16] addresses Vitamin D3 receptor (Homo sapiens) (UniProt P11473). Description: qHTS assay to identify small molecule agonists of the vitamin D receptor (VDR) signaling pathway (AID 743222; calls by dose curve; note: % is set by controls: 0 for no effect and ±100 for the full control effect). The method in brief:
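Agonist activity measured in VDR-bla reporter cells. Exposure 16 h, 37C, 5% CO2; detection by B/G FRET substrate, 2 h RT.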

Test [17] addresses Bile acid receptor (Homo sapiens) (UniProt Q96RI1). Put plainly: qHTS assay to identify small molecule agonists of the farnesoid-X-receptor (FXR) signaling pathway (AID 743220; active = well fitted activation curve with a large enough effect in the signal ratio in the repeat runs, not every such curve was filed as active; the % refers to the signal ratio; note: % is set by controls: 0 for no effect and ±100 for the full control effect). The method in brief:
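Beta-lactamase reporter under UAS control in GeneBLAzer FXR HEK 293T cells (5000/well) measured with LiveBLAzer FRET substrate after 2 h at room temperature. Compound exposure lasted 16 h at 37C.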

The target is the same in test [18]. Put plainly: qHTS assay to identify small molecule antagonists of the farnesoid-X-receptor (FXR) signaling pathway (AID 743217; active = well fitted inhibition curve with a large enough effect in the signal ratio in the repeat runs, not every such curve was filed as active; the % refers to the signal ratio; note: % is set by controls: 0 for no effect and ±100 for the full control effect). The method in brief: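 Beta-lactamase reporter under UAS control in HEK 293T cells; compound exposure 16 h at 37 °C in the presence of chenodeoxycholic acid (50 uM final); signal from B/G FRET substrate after 2 h at room temperature.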

Molecules are shown by their SMILES. Inconclusive results are not listed. A number with no mark means an inactive call. Calls of active or inactive are those of the source. Unless noted, calls come from the whole dose curve; as a rule, active = well fitted curve in the direction sought with a large enough effect in the repeat runs; inconclusive = weak or mixed curves; inactive = no such curve, though single readings can be large; an effect the other way counts as inactive or inconclusive.

Peroxisome proliferator-activated receptor delta (Homo sapiens), sequence (Q03181 whole entry, looked up): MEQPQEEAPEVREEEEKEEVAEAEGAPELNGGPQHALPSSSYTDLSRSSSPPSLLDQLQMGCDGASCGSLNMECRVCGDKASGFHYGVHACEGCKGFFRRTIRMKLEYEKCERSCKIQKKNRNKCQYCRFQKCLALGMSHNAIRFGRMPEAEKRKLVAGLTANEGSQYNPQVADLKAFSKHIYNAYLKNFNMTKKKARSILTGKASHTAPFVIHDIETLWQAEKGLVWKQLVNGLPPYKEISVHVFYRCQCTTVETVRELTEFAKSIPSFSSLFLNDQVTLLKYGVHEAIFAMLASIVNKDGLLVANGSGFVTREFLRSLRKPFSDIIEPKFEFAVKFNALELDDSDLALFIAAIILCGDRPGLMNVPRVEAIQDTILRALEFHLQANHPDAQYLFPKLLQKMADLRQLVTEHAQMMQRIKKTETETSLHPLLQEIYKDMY
Vitamin D3 receptor (Homo sapiens), sequence (P11473 whole entry, looked up): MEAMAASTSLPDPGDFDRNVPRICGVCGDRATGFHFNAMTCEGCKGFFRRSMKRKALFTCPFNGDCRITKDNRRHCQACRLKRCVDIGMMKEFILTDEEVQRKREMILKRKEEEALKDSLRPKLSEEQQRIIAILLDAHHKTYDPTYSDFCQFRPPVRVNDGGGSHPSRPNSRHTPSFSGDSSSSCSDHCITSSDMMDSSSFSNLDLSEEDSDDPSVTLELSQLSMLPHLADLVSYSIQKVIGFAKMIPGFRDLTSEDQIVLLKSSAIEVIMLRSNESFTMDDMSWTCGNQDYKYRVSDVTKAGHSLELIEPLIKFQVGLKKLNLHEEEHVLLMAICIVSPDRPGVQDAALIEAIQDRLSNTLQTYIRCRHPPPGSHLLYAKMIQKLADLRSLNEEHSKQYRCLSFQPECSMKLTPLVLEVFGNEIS
Bile acid receptor (Homo sapiens), sequence (Q96RI1 whole entry, looked up): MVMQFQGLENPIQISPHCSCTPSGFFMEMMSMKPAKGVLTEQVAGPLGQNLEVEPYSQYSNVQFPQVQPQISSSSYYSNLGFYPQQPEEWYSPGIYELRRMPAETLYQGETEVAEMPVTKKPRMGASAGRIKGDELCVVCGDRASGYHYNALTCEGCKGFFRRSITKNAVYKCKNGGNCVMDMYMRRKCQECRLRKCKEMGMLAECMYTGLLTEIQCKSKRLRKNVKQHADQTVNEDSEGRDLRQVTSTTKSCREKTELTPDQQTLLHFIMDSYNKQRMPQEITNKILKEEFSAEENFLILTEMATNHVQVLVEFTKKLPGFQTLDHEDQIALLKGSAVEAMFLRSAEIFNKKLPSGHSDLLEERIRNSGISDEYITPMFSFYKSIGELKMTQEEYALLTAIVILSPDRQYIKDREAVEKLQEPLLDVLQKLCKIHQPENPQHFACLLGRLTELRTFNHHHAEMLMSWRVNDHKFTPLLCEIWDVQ
Retinoic acid receptor RXR-alpha (Homo sapiens), sequence (P19793 whole entry, looked up): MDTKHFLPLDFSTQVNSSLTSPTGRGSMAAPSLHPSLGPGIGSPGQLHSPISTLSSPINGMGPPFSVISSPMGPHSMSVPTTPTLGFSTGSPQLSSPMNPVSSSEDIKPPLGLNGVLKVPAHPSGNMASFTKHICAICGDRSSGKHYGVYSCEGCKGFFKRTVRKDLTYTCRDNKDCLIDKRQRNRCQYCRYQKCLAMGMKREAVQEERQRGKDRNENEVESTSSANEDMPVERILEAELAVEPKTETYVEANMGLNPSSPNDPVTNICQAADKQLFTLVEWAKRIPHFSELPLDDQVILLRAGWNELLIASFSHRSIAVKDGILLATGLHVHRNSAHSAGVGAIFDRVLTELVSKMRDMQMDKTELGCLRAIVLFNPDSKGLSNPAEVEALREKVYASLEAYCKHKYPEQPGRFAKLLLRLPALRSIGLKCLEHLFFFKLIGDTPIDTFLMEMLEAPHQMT

On to `C=Cc1ccc(O)c(OC)c1`, for which the Potency entry in test [1], in test [2], in test [3], in test [4] and in test [5] was “inactive” in each case.

Turning to `CCCCCN=C(N)N/N=C/c1c[nH]c2ccc(OC)cc12`, the Potency in test [6] was 8.41 µM (active); in test [7], 33.5 µM (active); in test [8], 13.3 µM (active); in test [9], 29.8 µM (active); in test [10], 13.4 µM (active); in test [11] it was 29.8 µM (active). Further, the Potency in [12] is 16.9 µM (active); in test [1], 26.6 µM (active); in test [2], 33.5 µM (active); in [3], 23.9 µM (active); in test [13], 7.56 µM (active); in test [5], 29.8 µM (active). Also, the Potency in test [14] was 13.3 µM (active).

For `N#CCCOCCC#N`, the Potency entry in test [1], in [2], in test [3], in [4], in test [13] and in test [5] was “inactive” each time. Also, the Potency result in test [14] is “inactive”.

In the case of `C=C[Si](C)(C)Cl`, in test [1], the activity, negative = cytotoxicity was 5.94% [at 8.39 µM]. Besides, in test [2], the activity change, negative = inhibition is -27.2% [at 8.39 µM]. Besides, the viability change, negative = cytotoxic in test [3] is -3.04% [at 6.97 µM]. Also, in test [4], the activation is 0.333% [at 6.98 µM]. The activity change, negative = cytotoxicity in [5] was -1.54% [at 8.39 µM]. For the same compound, the activity, negative = inhibition in test [14] is 83.8% [at 8.39 µM].

Consider `CCOC(=O)C1=NN(c2ccc(Cl)cc2Cl)C(C)(C(=O)OCC)C1` (stereo not drawn), for which the Potency entry in [1], in test [3], in test [4], in [13], in test [5] and in [14] was “inactive” in each case. Also, the Potency in test [2] was 30.6 µM (active).

As to `c1ccc2c(c1)-c1ccc3ccc4cccc5cc-2c1c3c45`, the Potency result in test [1], in test [2], in [3] and in test [5] was “inactive” throughout.

As for `COCCC(=O)OC`, the Potency result in test [1], in test [2], in [3], in test [4], in test [13] and in test [5] was “inactive” each time. In test [14], the Potency result was “inactive”.

On to `Cc1ccc(S(=O)(=O)C(I)I)cc1`, for which the Potency was 17.2 µM (active) in test [1]; 6.11 µM (active) in [2]; 17.4 µM (active) in test [3]; 12.3 µM (active) in [13]; 43.3 µM (active) in test [5]; 9.69 µM (active) in test [14].

Take `Nc1ccc(Cl)c([N+](=O)[O-])c1`: the Potency result in test [1], in test [3], in [4], in [5] and in test [14] was “inactive” in each case. Besides, the Potency in test [2] is 38.6 µM (active).

For `CCCCCCCCCCCCCCCCC(C(=O)O)C(O)(CC(=O)O)C(=O)O` (stereo not drawn), the Potency is 13.3 µM (active) in [6]; 18.8 µM (active) in [7]; 18.8 µM (active) in test [8]; 23.7 µM (active) in test [9]; 26.6 µM (active) in test [11]; 21.3 µM (active) in [3]. The Potency in [13] was 19 µM (active). The compound was classed as inactive in [15] and in test [16]. Besides, the Potency result in test [10], in test [1], in test [2], in test [5] and in test [14] was “inactive” in each case.

As for `NCc1cccc(C2CCN(C(=O)c3ccc(C#Cc4ccccc4F)o3)CC2)c1`, the Potency in test [6] is 21.9 µM (active); in [7], 49 µM (active); in [8] it was 34.7 µM (active); in test [11], 54.9 µM (active); in test [12], 34.7 µM (active); in test [1] it was 43.3 µM (active). Besides, the Potency in [2] is 34.4 µM (active); in test [3], 54.9 µM (active); in [13], 13.8 µM (active); in test [5], 68.6 µM (active); in test [14], 54.5 µM (active). In [17], the outcome was inactive.

`O=C1CCC/C=C\CCCCCCCCCC1`: the Potency result in test [6], in [18], in test [8], in [9], in [10] and in test [12] was “inactive” each time. For the same compound, the Potency entry in [1], in [2], in test [3], in test [5] and in test [14] was “inactive” throughout. For the same compound, the result in [15], in [17] and in test [16] was inactive.

In the case of `O=C(Nc1ccccc1)c1cc(Cl)ccc1O`, the Potency in test [8] was 38.9 µM (active); in [11], 12.3 µM (active); in test [12], 12.3 µM (active); in test [1], 24.3 µM (active); in test [2] it was 12.2 µM (active). In addition, the compound was called inactive in [17] and in test [16]. Further, the Potency entry in test [3], in test [5] and in test [14] was “inactive” throughout.

As for `O=C1OC(O)C(C(Cl)Cl)=C1Cl` (stereo not drawn), the compound was classed as inactive in test [15] and in test [16]. Further, the Potency result in [9], in [3] and in [5] was “inactive” in each case. Further, the Potency in test [1] is 7.07 µM (active); in test [2] it was 14.1 µM (active).
